{"source": "PubChem BioAssay (EPA / NIEHS)", "key": {"[1]": {"target": "Ratio of Nucleoli Translocation and Cytoplasm, AR (gene 367) (UniProt P10275)", "sequence (P10275 whole entry, looked up)": "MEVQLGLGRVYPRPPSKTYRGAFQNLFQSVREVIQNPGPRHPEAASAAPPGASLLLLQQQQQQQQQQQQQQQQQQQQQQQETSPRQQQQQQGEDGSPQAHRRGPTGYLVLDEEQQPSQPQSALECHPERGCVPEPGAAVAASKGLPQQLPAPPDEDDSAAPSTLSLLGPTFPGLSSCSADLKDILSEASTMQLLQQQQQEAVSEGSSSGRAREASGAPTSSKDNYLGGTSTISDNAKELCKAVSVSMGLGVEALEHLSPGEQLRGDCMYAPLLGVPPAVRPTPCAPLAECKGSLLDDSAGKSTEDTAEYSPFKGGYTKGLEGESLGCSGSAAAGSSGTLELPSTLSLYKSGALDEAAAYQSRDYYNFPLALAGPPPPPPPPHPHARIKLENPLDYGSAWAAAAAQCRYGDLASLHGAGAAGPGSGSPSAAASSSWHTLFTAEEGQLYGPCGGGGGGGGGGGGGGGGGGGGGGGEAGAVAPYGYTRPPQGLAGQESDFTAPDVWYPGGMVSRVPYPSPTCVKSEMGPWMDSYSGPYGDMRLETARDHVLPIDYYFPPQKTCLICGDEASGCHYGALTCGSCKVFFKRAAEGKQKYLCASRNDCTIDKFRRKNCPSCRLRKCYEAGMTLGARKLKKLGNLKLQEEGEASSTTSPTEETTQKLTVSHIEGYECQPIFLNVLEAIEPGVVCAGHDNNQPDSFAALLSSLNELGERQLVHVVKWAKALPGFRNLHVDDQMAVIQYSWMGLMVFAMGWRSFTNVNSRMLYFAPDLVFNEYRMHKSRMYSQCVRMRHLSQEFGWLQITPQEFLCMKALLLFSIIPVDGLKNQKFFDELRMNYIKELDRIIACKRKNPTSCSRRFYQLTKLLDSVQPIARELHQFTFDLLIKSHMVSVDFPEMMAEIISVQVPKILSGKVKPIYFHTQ", "assay": "UPITT_HCI_U2OS_AR_TIF2_Nucleoli_Cytoplasm_Ratio_Agonist: University of Pittsburgh U2OS Androgen Receptor-Transcriptional Intermediary Factor 2 (AR-TIF2) Agonism High Content Imaging Assay for Ratio of Nucleoli Translocation and Cytoplasm (AID 2284000; active means hit-call score of the fitted dose curve at least 0.9, where 1 is the maximum;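 further: hits raise the red nucleolar to cytoplasm ratio above vehicle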)", "excerpt": "UPITT_AR_TIF2_PPIB is a cell-based, high-content imaging assay that uses U2OS, a human osteosarcoma cell line, expressing a human androgen receptor fused to red fluorescent protein and the coactivator TIF2 fused to green fluorescent protein. UPITT_HCI_U2OS_AR_TIF2_Nucleoli_Cytoplasm_Ratio_Agonist is one of four assay components measured from the UPITT_AR_TIF2_PPIB assay. It is designed to make measurements of the ratio of red fluorescence localized in the nucleolar region of the cell nucleus to red fluorescence localized in the cytoplasm as detected with high-content fluorescent imaging.Data from the assay component UPITT_HCI_U2OS_AR_TIF2_Nucleoli_Cytoplasm_Ratio_Agonist was analyzed into 1 assay endpoint. This assay endpoint, UPITT_HCI_U2OS_AR_TIF2_Nucleoli_Cytoplasm_Ratio_Agonist, was analyzed in the positive analysis fitting direction relative to DMSO as the baseline of activity. Using a type of binding reporter, measures of receptor for gain-of-signal activity can be used to understand the binding at the pathway-level as it relates to the gene AR.\nDaughter plates containing 2 uL of 10 mM compounds in DMSO were prepared and replicated from the 384-well Library of Pharmacologically Active Compounds (LOPAC) master plates using the Bravo outfitted with a 384-well transfer head. Aluminum adhesive plate seals were applied with an Abgene Seal-IT 100 (Rochester, NY) plate sealer, and the plates were stored at -20 C in a Matrical MatriMinistore (Spokane, WA) automated compound storage and retrieval system. For screening, LOPAC daughter plates were withdrawn from -20C storage, thawed to ambient temperature, centrifuged 1-2 min at 50 g, and the plate seals were removed before the transfer of 98 uL of serum-free tissue culture medium (SFM) into wells using the BioTek Microflo liquid handler (BioTek, Winooski, VT) to generate a 200 uM intermediate stock concentration of library compounds (2.0% DMSO). The diluted compounds were mixed by repeated aspiration and dispensation using a 384-well P30 dispensing head on the Evolution P3 (EP3) liquid handling platform (PerkinElmer, Waltham, MA) and then 5 uL of diluted compounds was transferred to the wells of assay plates. In the LOPAC screen, compounds were individually tested at a final concentration of 20 uM (0.2% DMSO). After the diluted compounds had been transferred from the daughter plates to the primary HCS assay plates, aluminum adhesive plate seals were applied and the diluted daughter plates were stored frozen at -20C. To confirm active compounds identified in the primary screen, we withdrew the LOPAC daughter plates containing the 200 uM intermediate concentration of library compounds (2.0% DMSO) from -20C storage, thawed them to ambient temperature, centrifuged them for 1-2 min at 50 g, and removed the plate seals. […]"}, "[2]": {"assay": "CCTE_Harrill_HTTr_Viability_MCF7: CCTE's 6-hour Cell Viability Assessment for the High-Throughput Transcriptomics (HTTr) Platform, in MCF-7 cells cultured in DMEM + 10% fetal bovine serum, Harrill Lab (AID 2284010)", "how_it_was_run": "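Viability measured through PI dye exclusion by high-content imaging at 6 h post-dosing.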"}, "[3]": {"assay": "CCTE_Harrill_HTTr_Apoptosis_MCF7: CCTE's 6-hour Apoptosis Assessment for the High-Throughput Transcriptomics (HTTr) Platform, in MCF-7 cells cultured in DMEM + 10% fetal bovine serum, Harrill Lab (AID 2284011)", "how_it_was_run": "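MCF-7 cells in DMEM + 10% FBS exposed 6 h to chemicals over an eight-point dilution series. Caspase-3/7 activation imaged by high-content CellEvent Green staining; fitted bidirectionally versus DMSO.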"}, "[4]": {"assay": "CCTE_Harrill_HTTr_CellCount_MCF7: CCTE's Cell Proliferation Assessment for the High-Throughput Transcriptomics (HTTr) Platform, Harrill Lab (AID 2284012; active means hit-call score of the fitted dose curve at least 0.9, where 1 is the maximum;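 further: intended direction is loss of nuclei count meaning fewer cells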)", "how_it_was_run": "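Nuclei counting (Hoechst, high content imaging) in MCF-7 after a 6 h treatment at eight concentrations. Activity fitted bidirectionally, DMSO as negative control.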"}, "[5]": {"assay": "CCTE_Shafer_MEA_acute_spike_number: CCTE's Neural Acute Assay for Total Number of Spikes, Shafer Lab (AID 2284008);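 on AC50: curve fitted for decrease in spike count so AC50 reflects inhibitors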", "how_it_was_run": "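Rat primary cortical neurons on 48-well MEA plates, DIV 13 or 15, at 37 C. 40 min baseline then 40 min with compound (0.03-40 uM); spikes detected at 8x rms noise, expressed as percent change from baseline.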"}, "[6]": {"assay": "CCTE_Shafer_MEA_acute_firing_rate_mean: CCTE's Neural Acute Assay for Mean Firing Rate, Shafer Lab (AID 2284009)", "how_it_was_run": "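Rat primary cortical neurons on 48-well MEA plates, dosed at 0.03-40 uM on DIV 13 or 15; 40 min spontaneous activity recorded at 37 C before and after compound. Spike rate per electrode averaged per well, expressed as percent change from baseline.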"}, "[7]": {"assay": "CCTE_Shafer_MEA_acute_burst_number: CCTE's Neural Acute Assay for Single-Electrode Bursts, Shafer Lab (AID 2284013)", "how_it_was_run": "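Primary rat cortical neurons on 16-electrode MEA wells, treated on DIV 13 or 15 with compound at 0.03-40 uM. Single-electrode burst count from 40-min recordings at 37 C before and after exposure; percent change from baseline per well, DMSO negative control.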"}, "[8]": {"assay": "CCTE_Shafer_MEA_acute_burst_duration_mean: CCTE's Neural Acute Assay for Mean Burst Duration, Shafer Lab (AID 2284014)", "how_it_was_run": "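Rat primary cortical neurons on 48-well MEA, treated at DIV 13 or 15 with 0.03-40 uM in at least 3 wells. Value is percent change in mean burst duration, comparing 40 min recordings at 37 C before and during exposure.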"}, "[9]": {"assay": "CCTE_Shafer_MEA_acute_per_burst_spike_number_mean: CCTE's Neural Acute Assay for Average Number of Spikes Per Burst, Shafer Lab (AID 2284015)", "how_it_was_run": "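Primary rat cortical neurons on 48-well MEA plates, treated on DIV 13 or 15 at 0.03-40 uM. Spontaneous activity recorded 40 min before and 40 min after compound at 37 C; percent change in mean spikes per single-electrode burst per well, fitted in the loss direction versus DMSO.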"}, "[10]": {"assay": "CCTE_Shafer_MEA_acute_interburst_interval_mean: CCTE's Neural Acute Assay for Mean Interburst Interval, Shafer Lab (AID 2284016)", "how_it_was_run": "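Primary rat cortical neurons on 16-electrode MEA wells were recorded 40 min at baseline on DIV 13 or 15, then 40 min after compound (0.03-40 uM), at 37 C. Value is percent change in mean interburst interval per well, DMSO as negative control.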"}}, "note": "Inconclusive results are not listed. Activity calls are given as the source filed them. How the source made its calls, unless noted: active means hit-call score of the fitted dose curve at least 0.9, where 1 is the maximum; inactive means score below 0.9."}
{"smiles": "CCCCCCC(C)OC(=O)CCCCC(=O)OC(C)CCCCCC", "note": "(stereo not drawn)", "values": [{"measurement": "outcome", "setting": "[1]", "result": "inactive"}]}
{"smiles": "CNC(=S)NC", "values": [{"measurement": "outcome", "setting": "[2]", "result": "inactive"}, {"measurement": "outcome", "setting": "[3]", "result": "inactive"}, {"measurement": "outcome", "setting": "[4]", "result": "inactive"}]}
{"smiles": "Nc1ccc(S(=O)(=O)Nc2nccs2)cc1", "values": [{"measurement": "outcome", "setting": "[2]", "result": "inactive"}, {"measurement": "outcome", "setting": "[3]", "result": "inactive"}, {"measurement": "outcome", "setting": "[4]", "result": "inactive"}]}
{"smiles": "CCCCCC=O", "values": [{"measurement": "outcome", "setting": "[2]", "result": "inactive"}, {"measurement": "outcome", "setting": "[3]", "result": "inactive"}]}
{"smiles": "CC(CCl)OP(=O)(OC(C)CCl)OC(C)CCl", "note": "(stereo not drawn)", "values": [{"measurement": "outcome", "setting": "[2]", "result": "inactive"}, {"measurement": "outcome", "setting": "[3]", "result": "inactive"}, {"measurement": "outcome", "setting": "[4]", "result": "inactive"}]}
{"smiles": "O=S(=O)(O)c1ccc2ccccc2c1", "values": [{"measurement": "outcome", "setting": "[2]", "result": "inactive"}, {"measurement": "outcome", "setting": "[3]", "result": "inactive"}]}
{"smiles": "[Co]", "values": [{"measurement": "outcome", "setting": "[1]", "result": "inactive"}]}
{"smiles": "CC/C=C\\CCOC(C)=O", "values": [{"measurement": "outcome", "setting": "[2]", "result": "inactive"}, {"measurement": "outcome", "setting": "[3]", "result": "inactive"}]}
{"smiles": "CCN(Cc1cccc(S(=O)(=O)O)c1)c1ccc(C(=C2C=CC(=[N+](CC)Cc3cccc(S(=O)(=O)O)c3)C=C2)c2ccc(O)cc2S(=O)(=O)[O-])cc1", "values": [{"measurement": "outcome", "setting": "[2]", "result": "inactive"}, {"measurement": "outcome", "setting": "[3]", "result": "inactive"}, {"measurement": "outcome", "setting": "[4]", "result": "inactive"}]}
{"smiles": "CCCCC(CC)COP(=O)(O)OCC(CC)CCCC", "note": "(stereo not drawn)", "values": [{"measurement": "AC50", "setting": "[5]", "result": "6.52 nM (active)"}, {"measurement": "AC50", "setting": "[6]", "result": "6.51 nM (active)"}, {"measurement": "AC50", "setting": "[7]", "result": "3 nM (active)"}, {"measurement": "outcome", "setting": "[8]", "result": "inactive"}, {"measurement": "outcome", "setting": "[9]", "result": "inactive"}, {"measurement": "outcome", "setting": "[10]", "result": "inactive"}]}
{"smiles": "C1COCCN1", "values": [{"measurement": "outcome", "setting": "[2]", "result": "inactive"}, {"measurement": "outcome", "setting": "[3]", "result": "inactive"}]}
{"smiles": "CCCCCCOC(=O)c1ccccc1O", "values": [{"measurement": "outcome", "setting": "[1]", "result": "inactive"}, {"measurement": "outcome", "setting": "[5]", "result": "inactive"}, {"measurement": "outcome", "setting": "[6]", "result": "inactive"}, {"measurement": "outcome", "setting": "[7]", "result": "inactive"}, {"measurement": "outcome", "setting": "[8]", "result": "inactive"}, {"measurement": "outcome", "setting": "[9]", "result": "inactive"}, {"measurement": "outcome", "setting": "[10]", "result": "inactive"}]}
{"smiles": "CC(Cc1ccc(O)c(O)c1)C(C)Cc1ccc(O)c(O)c1", "note": "(stereo not drawn)", "values": [{"measurement": "outcome", "setting": "[2]", "result": "inactive"}, {"measurement": "outcome", "setting": "[3]", "result": "inactive"}, {"measurement": "outcome", "setting": "[4]", "result": "inactive"}]}
{"smiles": "C#C[C@]1(O)CC[C@H]2[C@@H]3CCc4cc(OC)ccc4[C@H]3CC[C@@]21C", "values": [{"measurement": "outcome", "setting": "[2]", "result": "inactive"}, {"measurement": "outcome", "setting": "[3]", "result": "inactive"}, {"measurement": "outcome", "setting": "[4]", "result": "inactive"}]}
{"smiles": "OC[C@@H](O)[C@@H](O)[C@H](O)[C@@H](O)CO", "values": [{"measurement": "outcome", "setting": "[2]", "result": "inactive"}, {"measurement": "outcome", "setting": "[3]", "result": "inactive"}, {"measurement": "outcome", "setting": "[4]", "result": "inactive"}]}
{"smiles": "CCCCCCCOC(=O)c1ccccc1C(=O)OCCCCCCC", "values": [{"measurement": "outcome", "setting": "[2]", "result": "inactive"}, {"measurement": "outcome", "setting": "[3]", "result": "inactive"}, {"measurement": "outcome", "setting": "[4]", "result": "inactive"}]}
{"smiles": "CN(C)Cc1ccccc1O", "values": [{"measurement": "outcome", "setting": "[1]", "result": "inactive"}]}
